# From PubChem BioAssay
# Calls of active or inactive are those of the source.
# How the values were obtained:
# [1] = binders of probe aFSTL3 on microarray, primary screen, stem cell growth factor project, biochemical, small-molecule microarray, fluorescence 635/667 (AID 1064); conditions: higher = more signal;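 also: measures binding of the biotinylated anti-FSTL3 antibody to printed compounds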
# [2] = binders from COS7 lysate, DM2A8 probe, primary screen, torsin A project, cell lysate, small-molecule microarray, fluorescence 635/667 (AID 1065); conditions: higher = more signal, COS7 lysate expressing mutant human TOR1A
# [3] = binders of probe aFGF2 on microarray, primary screen, stem cell growth factor project, biochemical, small-molecule microarray, fluorescence 635/667 (AID 1067); conditions: higher = more signal;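 also: measures binding of biotinylated aFGF2 protein to printed compounds on slides; z-score merges feature fluorescence and signal-to-noise across triplicate slides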
# [4] = binders of probe aFGF10 on microarray, primary screen, stem cell growth factor project, biochemical, small-molecule microarray, fluorescence 635/667 (AID 1071); conditions: higher = more signal;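 also: score merges 667 nm spot intensity and signal to noise from triplicate slides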
# [5] = target: Neurogenic locus notch homolog protein 2 (Homo sapiens) (UniProt Q04721); assay: Notch2 binders on small-molecule microarrays, primary screen, biochemical, small-molecule microarray, 635 nm fluorescence, stem cell growth factors (AID 1073); conditions: Notch2 binding, higher = more signal
# [6] = target: Pro-neuregulin-1, membrane-bound isoform (Homo sapiens) (UniProt Q02297); assay: NRG1 binders on small-molecule microarrays, primary screen, psychiatric disease protein project, biochemical, small-molecule microarray, fluorescence 635/667 (AID 1075); conditions: NRG1 binding, 635 nm fluorescence, higher = more signal;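 also: score combines 667 nm spot fluorescence with signal to noise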
# [7] = test system: Neuregulin-1 EGF-like domain; assay: binders of neuregulin-1 EGF-like domain, primary screen, biochemical, small-molecule microarray, 635 nm fluorescence (AID 1081); conditions: small-molecule microarray binding, higher = more signal;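 also: binding of the protein to compounds printed on small-molecule microarray slides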
# [8] = FRG1 promoter luciferase signal modulators, primary screen, FRG1 inhibition for FSHD, cell-based, C2C12 myotubes, firefly/Renilla luciferase, luminescence (AID 1084); conditions: higher = more signal, called active from +8 up or from −8 down
# [9] = binders of probe aFST on microarray, primary screen, stem cell growth factor project, biochemical, small-molecule microarray, fluorescence 635/667 (AID 1086); conditions: higher = more signal;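 also: score merges 667 nm fluorescence with signal-to-noise of each printed compound spot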
# [10] = binders of probe aHhip on microarray, primary screen, stem cell growth factor project, biochemical, small-molecule microarray, fluorescence 635/667 (AID 1087); conditions: higher = more signal;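 also: score merges spot fluorescence at 667nm with spot signal to noise ratio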
# Sequence of Pro-neuregulin-1, membrane-bound isoform (Homo sapiens) (Q02297 whole entry, looked up, the tested form may be a part, canonical isoform): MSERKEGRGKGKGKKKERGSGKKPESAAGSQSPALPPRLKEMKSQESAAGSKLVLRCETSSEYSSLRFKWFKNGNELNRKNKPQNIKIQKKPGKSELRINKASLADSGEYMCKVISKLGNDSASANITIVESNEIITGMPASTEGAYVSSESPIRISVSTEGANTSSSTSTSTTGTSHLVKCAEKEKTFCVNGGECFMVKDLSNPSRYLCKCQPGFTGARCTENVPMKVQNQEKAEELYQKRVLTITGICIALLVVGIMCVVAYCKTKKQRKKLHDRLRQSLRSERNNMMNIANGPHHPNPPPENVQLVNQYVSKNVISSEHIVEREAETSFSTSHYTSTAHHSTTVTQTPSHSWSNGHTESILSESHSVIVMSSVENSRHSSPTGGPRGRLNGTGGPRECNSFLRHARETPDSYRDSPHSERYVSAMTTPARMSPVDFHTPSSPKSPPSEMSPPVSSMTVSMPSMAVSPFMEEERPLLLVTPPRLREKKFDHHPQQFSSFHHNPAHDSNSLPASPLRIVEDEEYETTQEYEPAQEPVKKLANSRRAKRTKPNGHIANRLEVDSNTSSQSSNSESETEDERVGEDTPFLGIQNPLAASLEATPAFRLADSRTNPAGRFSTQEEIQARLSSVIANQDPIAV
# Sequence of Neurogenic locus notch homolog protein 2 (Homo sapiens) (Q04721 whole entry, looked up, canonical isoform): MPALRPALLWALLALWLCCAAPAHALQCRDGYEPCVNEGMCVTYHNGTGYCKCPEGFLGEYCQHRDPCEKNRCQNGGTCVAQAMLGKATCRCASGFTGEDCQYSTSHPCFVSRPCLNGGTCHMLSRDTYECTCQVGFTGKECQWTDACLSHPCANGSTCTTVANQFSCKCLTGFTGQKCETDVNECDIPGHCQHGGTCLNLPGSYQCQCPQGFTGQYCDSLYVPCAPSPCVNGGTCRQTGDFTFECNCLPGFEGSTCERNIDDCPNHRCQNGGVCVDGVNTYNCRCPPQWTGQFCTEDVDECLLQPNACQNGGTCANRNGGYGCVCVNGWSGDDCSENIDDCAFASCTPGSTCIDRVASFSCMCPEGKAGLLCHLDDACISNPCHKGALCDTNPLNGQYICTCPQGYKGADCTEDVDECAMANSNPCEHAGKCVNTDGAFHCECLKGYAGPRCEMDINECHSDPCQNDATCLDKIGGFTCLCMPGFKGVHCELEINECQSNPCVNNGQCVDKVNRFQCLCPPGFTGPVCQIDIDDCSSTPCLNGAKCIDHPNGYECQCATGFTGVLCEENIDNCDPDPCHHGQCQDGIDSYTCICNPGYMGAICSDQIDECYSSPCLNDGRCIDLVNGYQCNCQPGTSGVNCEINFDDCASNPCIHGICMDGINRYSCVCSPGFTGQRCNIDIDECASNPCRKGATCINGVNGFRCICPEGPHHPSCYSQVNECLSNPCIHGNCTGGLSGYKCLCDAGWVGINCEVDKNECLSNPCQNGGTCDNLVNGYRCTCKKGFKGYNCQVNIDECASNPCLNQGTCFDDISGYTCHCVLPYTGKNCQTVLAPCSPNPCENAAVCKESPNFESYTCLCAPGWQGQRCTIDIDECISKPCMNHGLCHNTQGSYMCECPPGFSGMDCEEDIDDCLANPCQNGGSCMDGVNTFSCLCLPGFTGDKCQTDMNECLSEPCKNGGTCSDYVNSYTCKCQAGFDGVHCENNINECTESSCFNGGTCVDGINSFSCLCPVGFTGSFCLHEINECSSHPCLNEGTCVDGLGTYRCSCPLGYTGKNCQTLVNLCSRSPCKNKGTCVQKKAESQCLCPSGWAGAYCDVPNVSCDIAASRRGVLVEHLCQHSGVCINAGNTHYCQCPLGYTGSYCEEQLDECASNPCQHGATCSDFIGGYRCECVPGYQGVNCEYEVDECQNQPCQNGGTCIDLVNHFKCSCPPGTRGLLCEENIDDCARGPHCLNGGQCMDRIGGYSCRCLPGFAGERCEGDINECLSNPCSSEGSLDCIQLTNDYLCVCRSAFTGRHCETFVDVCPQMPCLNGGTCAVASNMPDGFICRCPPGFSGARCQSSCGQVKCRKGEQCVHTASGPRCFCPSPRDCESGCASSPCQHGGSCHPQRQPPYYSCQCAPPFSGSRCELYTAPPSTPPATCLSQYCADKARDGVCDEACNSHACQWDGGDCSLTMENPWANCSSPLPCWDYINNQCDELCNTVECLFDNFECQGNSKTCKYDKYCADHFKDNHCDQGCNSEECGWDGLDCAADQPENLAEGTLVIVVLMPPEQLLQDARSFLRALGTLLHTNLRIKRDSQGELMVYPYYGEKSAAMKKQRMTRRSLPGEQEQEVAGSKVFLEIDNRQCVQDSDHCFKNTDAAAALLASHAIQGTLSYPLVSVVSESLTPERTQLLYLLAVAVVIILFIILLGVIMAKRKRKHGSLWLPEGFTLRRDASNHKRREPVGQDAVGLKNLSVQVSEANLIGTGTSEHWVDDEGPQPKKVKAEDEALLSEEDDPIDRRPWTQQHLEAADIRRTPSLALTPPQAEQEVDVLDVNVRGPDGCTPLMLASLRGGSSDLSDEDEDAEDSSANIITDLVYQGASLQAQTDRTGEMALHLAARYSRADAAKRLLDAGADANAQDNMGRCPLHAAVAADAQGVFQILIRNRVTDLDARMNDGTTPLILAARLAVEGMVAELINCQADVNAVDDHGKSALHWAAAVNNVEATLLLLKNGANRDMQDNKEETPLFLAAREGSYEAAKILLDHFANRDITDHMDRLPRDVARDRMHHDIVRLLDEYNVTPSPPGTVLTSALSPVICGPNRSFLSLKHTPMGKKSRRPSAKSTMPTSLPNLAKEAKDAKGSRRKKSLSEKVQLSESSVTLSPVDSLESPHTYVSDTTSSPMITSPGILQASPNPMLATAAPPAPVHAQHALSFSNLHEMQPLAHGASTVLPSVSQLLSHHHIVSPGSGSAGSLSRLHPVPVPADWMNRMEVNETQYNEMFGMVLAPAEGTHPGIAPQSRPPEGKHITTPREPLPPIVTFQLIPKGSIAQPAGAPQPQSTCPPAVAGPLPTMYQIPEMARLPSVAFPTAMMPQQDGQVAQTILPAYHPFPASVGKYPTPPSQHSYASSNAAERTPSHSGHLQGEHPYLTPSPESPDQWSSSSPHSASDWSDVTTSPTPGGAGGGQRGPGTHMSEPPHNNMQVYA
Compound,composite z-score [1],composite z-score [2],composite z-score [3],composite z-score [4],composite z-score [5],composite z-score [6],composite z-score [7],z-score [8],composite z-score [9],composite z-score [10]
COc1ccc(-c2ccccc2[C@@H]2N[C@H](C(=O)O)CC[C@H]2C)cc1,-0.285,-0.0323,-0.132,0.277,0.244,-0.233,0.424,-0.438 (inactive),0.0952,-0.134
CCOC(=O)C[C@H]1[C@H](OC(=O)c2ccccc2-c2ccccc2)[C@@H](NC(=O)C2CCCCC2)c2cc(OCCCO)ccc2N1C(=O)c1ccccc1,-0.43,0.0236,-0.041,0.687,0.797,0.0516,0.652,0.404 (inactive),0.0322,-0.0047
COc1ccc([Si](C)(C)[C@H]2[C@H](CCO)O[C@@]3(C(=O)N(Cc4ccc(N5CCCCC5=O)cc4)c4ccccc43)[C@@H]2C)cc1,0.0352,0.959,-0.0747,-0.0971,0.308,1.46,1.05,-4.59 (inactive),0.172,-0.0994
COCC(=C=CC[C@H](O)c1ccc(OCCO)cc1)C[C@H](O)c1ccccn1,-0.103,0.628,-0.156,-0.106,-0.499,0.508,1.27,1.61 (inactive),-0.192,-0.134
COC(=O)c1ccc(C#CC(NP(=O)(c2ccccc2)c2ccccc2)c2ccccc2)cc1 (stereo not given),0.301,-0.214,-0.108,0.182,1.87,1.68,1.36,-0.131 (inactive),1.34,2.35
[N-]=[N+]=Nc1ccccc1C[C@@]1(C(=O)N2CCOCC2)N=C(c2ccc(OCCCO)cc2)O[C@@H]1c1ccccc1N=[N+]=[N-],1.14,0.782,0.195,0.707,1.45,0.889,1.12,-1.36 (inactive),1.18,0.0511
COC(=O)C1=C(C)N(Cc2ccccc2)c2c(C(=O)OC)c(C(=O)OC)c(C(=O)OC)c(=O)n2[C@@H]1c1ccccc1,-0.274,0.657,-0.0181,0.282,0.898,0.289,0.721,0.365 (inactive),0.224,-0.0994
O=C1O[C@H](c2ccccc2)[C@H](c2ccccc2)N2[C@H]1[C@@H](C(=O)Nc1nc3ccccc3s1)[C@]1(C(=O)Nc3ccc(C#CC4(O)CCCCCC4)cc31)[C@H]2c1ccc(O)cc1,-0.299,-0.0427,-0.0407,0.443,1.34,1.8,1.14,0.36 (inactive),0.668,0.0623
CC(=O)NCCCC[C@@H]1NC(=O)[C@@H]2C[C@H](C(=O)NCc3ccc(F)cc3)[C@H](c3cccc(OCCO)c3)N2C1=O,0.617,-0.0522,-0.0038,0.107,-0.417,1.39,1.36,0.967 (inactive),-0.205,-0.0237
CC(C)[Si](OCCCNS(=O)(=O)c1ccc(Br)cc1)(C(C)C)C(C)C,-0.491,0.231,-0.0529,0.962,1.43,0.344,0.468,-3.13 (inactive),0.623,-0.0645
C=C(COC)/C(=C/C[C@@H](OC(=O)c1ccncc1)c1ccc(OCCO)cc1)c1cc(C(=O)OC)ccc1OC,-0.202,0.984,-0.0775,0.702,0.864,1.44,1.2,-2.14 (inactive),0.238,0.219
C[C@]1(C(=O)NCCN2CCOCC2)c2ccccc2C(=O)N(Cc2ccccc2)[C@H]1c1ccc(CO)cc1,-0.0452,0.789,0.0008,-0.425,-0.522,1.35,1.26,-0.351 (inactive),-0.352,-0.0346
C=CCOC(=O)[C@@H]1[C@H]2C(=O)O[C@H](c3ccccc3)[C@H](c3ccccc3)N2[C@H](c2ccc(OCCOC(=O)[C@H]3C[C@H]4C(=O)N[C@@H](CCCCNC(C)=O)C(=O)N4[C@H]3c3ccc(O)cc3)cc2)[C@@]12C(=O)Nc1ccc(I)cc12,-0.583,0.242,0.0435,0.536,0.5,1.24,1.17,0.46 (inactive),-0.0007,0.158
COc1ccc(-c2cc3c(c(-c4ccccc4)n2)[Si](C(C)C)(C(C)C)O[C@H]3c2ccccc2)cn1,-0.248,0.0094,-0.106,0.144,0.241,0.0264,0.335,-0.68 (inactive),-0.116,0.316
COCCCNC(=O)[C@@]1(c2ccc([N+](=O)[O-])cc2)CC(=O)N(C2CCCCC2)[C@@H]1c1ccc(CO)cc1,-1.19,-0.655,-0.248,0.174,-0.243,0.763,1.39,-0.912 (inactive),-0.604,-0.859
CCCNC(=O)[C@@]1(Sc2ccc(C)cc2)CC(=O)N(Cc2ccccc2Cl)[C@@H]1c1ccc(CO)cc1,0.295,-0.106,-0.0711,0.122,0.653,-0.0272,1.3,-3.75 (inactive),0.427,-0.0672

Compound,composite z-score [1],composite z-score [2],composite z-score [3],composite z-score [4],composite z-score [5],composite z-score [6],composite z-score [7],z-score [8],composite z-score [9],composite z-score [10]
COC(=O)[C@@]1(Cc2ccccc2)[C@H]2c3cc(C(=O)N4CCCC4)n(CCN4CNCC4=O)c3C[C@H]2CN1C(=O)c1ccccc1,0.243,1.35,0.106,0.598,1.4,1.71,1.37,1.41 (inactive),0.604,0.209
NC(=O)NCC#Cc1ccc2c(c1)[C@]1(C(=O)N2)[C@H](C(N)=O)[C@H]2C(=O)O[C@H](c3ccccc3)[C@H](c3ccccc3)N2[C@@H]1c1ccccc1OCCO,0.163,0.494,0.0143,0.0467,0.335,0.221,-0.0706,-0.317 (inactive),0.597,-0.0645
CO[C@H]1COC(=O)[C@H](C)COC(=O)[C@H](Cc2ccccc2)NC(=O)CC=C[C@H]1C,0.34,0.355,-0.167,-0.106,-0.889,-0.339,-0.942,-0.412 (inactive),0.0716,-0.455
Cc1ccc(S[C@]2(C(=O)O)CC(=O)N(Cc3cc(C(F)(F)F)cc(C(F)(F)F)c3)[C@@H]2c2ccc(CO)cc2I)cc1,0.793,0.0039,-0.103,0.002,-1.18,1.28,0.603,0.419 (inactive),-0.292,0.0373
CN1C2C=C(c3ccc(CO)cc3)C(C3C(=O)N(C(N)=O)C(=O)C32)C1c1cccs1 (stereo not given),0.631,0.056,-0.0566,0.0657,-0.458,0.839,1.27,1.02 (inactive),-0.221,-0.0645
CO[C@H]1O[C@H](CO)[C@@H](OC(=O)Nc2ccc(Oc3ccccc3)cc2)[C@H](OC(=O)Nc2ccccc2-c2ccccc2)[C@H]1OC(=O)Nc1ccccc1-c1ccccc1,-0.448,0.44,0.104,1.04,1.51,1.52,1.35,-0.441 (inactive),0.33,-0.0672
C[C@@H]1CC[C@H]2C(=O)N3[C@@H](CC[C@@H](C)[C@@H]3c3cccc(N4CCOCC4)c3)C(=O)N2[C@H]1c1cccc(N2CCOCC2)c1,0.0943,0.378,-0.166,0.616,0.92,0.414,1.1,-0.531 (inactive),0.619,1.3
CC/C=C/C(=O)N(C[C@@H]1CCCO1)[C@@H]1CC(C(=O)NCCO)=C[C@H](Oc2c(I)cc(CO)cc2OC)[C@H]1O,-0.329,0.51,-0.22,0.629,0.347,0.06,0.366,-1.24 (inactive),-0.176,-0.0994
CO[C@@H]1COC(=O)[C@H](COCc2ccccc2)NC(=O)CC=C[C@@H](C)[C@H](OC)COC(=O)[C@H](COCc2ccccc2)NC(=O)CC=C[C@H]1C,-0.594,0.334,-0.138,-0.0596,0.0136,0.567,-0.618,-0.496 (inactive),-0.0224,-0.0994
CN(C)c1ccc(C(O)C2C=CC3C(=O)NC(=O)C3N2Nc2ccc(Cl)cc2Cl)cc1 (stereo not given),0.649,-0.0467,0.021,0.294,0.879,1.18,1.11,3.74 (inactive),1.38,0.0677
CC(=O)NCCCC[C@@H]1NC(=O)[C@H]2C[C@@H](C(=O)NCCCCCCN(C)C)[C@@H](c3ccc(O)cc3)N2C1=O,-0.463,1.68,-0.0876,0.785,0.269,1.43,1.48,4.59 (inactive),0.31,0.0401
COCCCNC(=O)[C@@H]1c2ccccc2C(=O)N(CC23CC4CC(CC(C4)C2)C3)[C@H]1c1ccc(CO)cc1,0.621,0.173,0.177,0.325,1.46,-0.0557,1.1,-2.03 (inactive),0.327,0.0053
O=C1C2C=CC(C(O)C#Cc3ccccc3)N(Nc3ccccc3)C2C(=O)N1c1ccccc1 (stereo not given),0.532,-0.17,-0.0316,0.208,1.46,1.74,1.24,0.818 (inactive),0.246,-0.226
CCCNC(=O)[C@@H]1c2ccccc2C(=O)N(Cc2cc(F)cc(C(F)(F)F)c2)[C@H]1c1ccc(CO)cc1,-0.0356,0.711,0.032,0.525,1.12,1.03,1.25,-1.02 (inactive),0.613,0.0176
C=CCC(OC(C)=O)[C@@H]1[C@@H](N(Cc2ccc(-c3ccccc3)cc2)C(=O)c2ccc(-c3ccccc3)cc2)c2cc(OCCCO)ccc2N1C(=O)Cc1ccc(OC)cc1 (stereo not given in full),-0.28,0.354,-0.0676,0.27,-0.142,0.0866,-0.261,0.826 (inactive),0.391,-0.189
C[N+](C)(C)CCCC[C@@H]1NC(=O)[C@H]2C[C@@H](C(=O)NCc3ccc(F)cc3)[C@@H](c3cccc(OCCO)c3)N2C1=O,0.466,1.02,-0.149,-0.579,-0.607,0.594,1.22,0.106 (inactive),0.231,0.0176
